AC50 and outcome data for 24 compounds are collected here from PubChem BioAssay (EPA / NIEHS).

Inconclusive results are not listed. Active and inactive are the calls of the source. How the source made its calls: active means hit-call score of the fitted dose curve at least 0.9, where 1 is the maximum; inconclusive means response in the unintended direction; inactive means score below 0.9.

Sequence of human Retinoic Acid Receptor gamma (RARg), RARG (gene 5916) (P13631 whole entry, looked up, the tested form may be a part): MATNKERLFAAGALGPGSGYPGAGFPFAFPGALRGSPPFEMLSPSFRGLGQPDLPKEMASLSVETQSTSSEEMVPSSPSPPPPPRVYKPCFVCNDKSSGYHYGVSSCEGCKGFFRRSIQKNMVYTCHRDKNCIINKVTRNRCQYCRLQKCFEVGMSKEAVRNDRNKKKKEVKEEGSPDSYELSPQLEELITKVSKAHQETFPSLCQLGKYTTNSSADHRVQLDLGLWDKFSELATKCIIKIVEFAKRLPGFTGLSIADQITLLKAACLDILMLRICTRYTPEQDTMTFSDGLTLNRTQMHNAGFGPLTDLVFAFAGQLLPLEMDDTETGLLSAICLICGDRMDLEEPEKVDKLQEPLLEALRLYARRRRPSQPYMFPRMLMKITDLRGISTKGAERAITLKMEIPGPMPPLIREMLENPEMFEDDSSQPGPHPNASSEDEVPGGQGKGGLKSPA
Sequence of Nuclear receptor subfamily 1 group I member 2 (Homo sapiens) (O75469 whole entry, looked up, the tested form may be a part): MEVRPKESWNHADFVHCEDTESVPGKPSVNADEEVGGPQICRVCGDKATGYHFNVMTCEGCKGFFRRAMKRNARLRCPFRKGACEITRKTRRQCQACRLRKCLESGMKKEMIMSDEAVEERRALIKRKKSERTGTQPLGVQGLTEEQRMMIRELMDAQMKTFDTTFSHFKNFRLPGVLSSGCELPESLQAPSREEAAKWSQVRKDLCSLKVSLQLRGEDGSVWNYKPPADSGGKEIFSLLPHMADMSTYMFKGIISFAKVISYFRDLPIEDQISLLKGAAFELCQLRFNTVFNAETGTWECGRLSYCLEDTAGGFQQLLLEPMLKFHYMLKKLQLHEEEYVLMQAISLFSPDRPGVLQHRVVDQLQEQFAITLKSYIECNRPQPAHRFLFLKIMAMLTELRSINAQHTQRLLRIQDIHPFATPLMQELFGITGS
Sequence of human RAR-related Orphan Receptor beta (RORb), RORB (gene 6096) (Q92753 whole entry, looked up, the tested form may be a part): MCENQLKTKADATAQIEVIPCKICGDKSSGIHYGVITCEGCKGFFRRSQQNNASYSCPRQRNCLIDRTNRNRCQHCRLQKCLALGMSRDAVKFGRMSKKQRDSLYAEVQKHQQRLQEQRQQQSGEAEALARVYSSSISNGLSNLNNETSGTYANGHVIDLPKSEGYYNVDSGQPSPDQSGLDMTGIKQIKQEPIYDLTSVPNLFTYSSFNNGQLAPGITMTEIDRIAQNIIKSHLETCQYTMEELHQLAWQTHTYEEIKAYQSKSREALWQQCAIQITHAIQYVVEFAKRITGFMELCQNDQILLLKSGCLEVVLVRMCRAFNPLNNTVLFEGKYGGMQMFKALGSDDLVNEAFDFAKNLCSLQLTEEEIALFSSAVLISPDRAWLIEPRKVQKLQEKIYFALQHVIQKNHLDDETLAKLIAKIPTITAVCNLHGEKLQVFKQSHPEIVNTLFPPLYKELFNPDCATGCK

The first experiment deals with Nuclear receptor subfamily 1 group I member 2 (Homo sapiens) (UniProt O75469). Nature of the experiment: ATG_PXR_TRANS: Attagene TRANS-FACTORIAL HepG2 Assay for human Pregnane X Receptor (PXR) (AID 2283008). A digest of the protocol:
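Transactivation by exogenous PXR–GAL4 fusion measured as reporter transcript induction after 24 h compound treatment of transfected human HepG2 cells. Read-out via RT-PCR and capillary electrophoresis of labelled fragments, fitted upward relative to DMSO.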
For orientation: AC50 means the midpoint of the concentration-response curve, whichever way the signal moves. Take `CCCCC(CC)COC(=O)/C=C\C(=O)OCC(CC)CCCC` (centres undefined): the AC50 was 4.17 µM (active).
On to `NCCNCCN`, for which the compound was called inactive.
With `Cc1ccc2n[nH]nc2c1`, the call was inactive.
Take `C=CC(=O)OCC(O)COc1ccccc1` (centres undefined): the AC50 was 61 µM (active).
As to `CCCCCOC(=O)CCC`, the call was inactive.
The same measure, in the same setting: the entry for `O=C1CCCCCCCCCCOCCCCO1` is “inactive”.
For `CC1CCC(C(C)CS)CC1S` (centres undefined), the AC50 is 2.84 µM (active).
`Cc1ccc(Nc2ccc(O)c3c2C(=O)c2ccccc2C3=O)cc1`: the outcome was inactive.
Turning to `C=C(C)C(=O)O[C@H]1C[C@@H]2CC[C@@]1(C)C2(C)C`, the AC50 is 31.6 µM (active).
Turning to `CCCCCC(CO)CCC` (centres undefined), the compound was called inactive.
Consider `CCn1c2ccccc2c2cc(N)ccc21`, for which the AC50 was 4.67 µM (active).
The same measure, in the same setting: the figure for `O=C1CCCCCCCCCCCCCCO1` is 48.3 µM (active).
On to `Cc1ccc(C(=O)c2cc(O)c(O)c([N+](=O)[O-])c2)cc1`, for which the result was inactive.
On to `N#Cc1ccccc1`, for which the compound was called inactive.
Still for that read-out and setting: in the case of `c1ccc2c(c1)c1cccc3ccc4cccc2c4c31` it was “inactive”.
For the compound `CCCCCCCCCCCCCOS(=O)(=O)O`, the outcome was inactive.
As to `C#C[C@]1(O)CC[C@H]2[C@@H]3CCC4=Cc5oncc5C[C@]4(C)[C@H]3CC[C@@]21C`, the AC50 is 5.38 µM (active).
With `C[C@H]1C[C@@H]2[C@H]([C@@H](O)C[C@@]3(C)[C@H]2CC[C@]3(O)C(=O)CO)[C@@]2(C)C=CC(=O)C=C12`, the result was inactive.
Regarding `O=c1cc(-c2ccccc2)oc2cc(O)cc(O)c12`, the call was inactive.
Still for that read-out and setting: in the case of `CC(C)(COC(=O)c1ccccc1)COC(=O)c1ccccc1` it was “inactive”.
Take `CCCCOCCOCCSC#N`: the AC50 is 3.36 µM (active).
Turning to `Nc1cc([N+](=O)[O-])ccc1O`, the result was inactive.

Another experiment has as its target human Retinoic Acid Receptor gamma (RARg), RARG (gene 5916) (UniProt P13631). Nature of the experiment: ATG_RARg_TRANS: Attagene TRANS-FACTORIAL HepG2 Assay for human Retinoic Acid Receptor gamma (RARg) (AID 2283009). A digest of the protocol:
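Readout: reporter transcript levels via RT-PCR, 6-FAM primer-extension labelling, HpaI digestion and capillary electrophoresis. Cells: HepG2 carrying transfected RARg-GAL4 chimera plus UAS reporter set. Dosing 24 h; DMSO negative control.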
For the compound `CCCCCOC(=O)CCC`, the call was inactive.
On to `O=C[C@H](O)[C@H](O)[C@H](O)CO`, for which the call was inactive.
As to `O=C1CCCCCCCCCCOCCCCO1`, the compound was called inactive.
Same read-out and setting: the entry for `CC1CCC(C(C)CS)CC1S` (centres undefined) is “inactive”.
Same read-out and setting: in the case of `CCCCCC(CO)CCC` (centres undefined) it was “inactive”.
Same read-out and setting: in the case of `O=C(O)CN(CCN(CC(=O)O)CC(=O)O)CCN(CC(=O)O)CC(=O)O` it was “inactive”; in that of `O=c1cc(-c2ccccc2)oc2cc(O)cc(O)c12`, “inactive”.

A further experiment addresses human RAR-related Orphan Receptor beta (RORb), RORB (gene 6096) (UniProt Q92753). Nature of the experiment: ATG_RORb_TRANS: Attagene TRANS-FACTORIAL HepG2 Assay for human RAR-related Orphan Receptor beta (RORb) (AID 2283010). A digest of the protocol:
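HepG2, transient MRTU transfection (GAL4-UAS reporters, exogenous NR-Gal4 chimeras); 24 h compound exposure; total RNA → RT-PCR → 6-FAM primer extension → HpaI digest → CE fluorescence. Positive direction vs DMSO baseline.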
As for `NCCNCCN`, the compound was called inactive.
Same read-out and setting: the entry for `CCCCCOC(=O)CCC` is “inactive”; for `O=C1CCCCCCCCCCOCCCCO1` it is “inactive”.
Consider `C=C(C)C(=O)O[C@H]1C[C@@H]2CC[C@@]1(C)C2(C)C`, for which the outcome was inactive.
As for `CCCCCC(CO)CCC` (centres undefined), the compound was classed as inactive.
Regarding `O=C1CCCCCCCCCCCCCCO1`, the compound was classed as inactive.
The same measure, in the same setting: in the case of `c1ccc2c(c1)c1cccc3ccc4cccc2c4c31` it was “inactive”.
Still for that read-out and setting: in the case of `C#C[C@]1(O)CC[C@H]2[C@@H]3CCC4=Cc5oncc5C[C@]4(C)[C@H]3CC[C@@]21C` it was “inactive”.
Turning to `O=C(O)CN(CCN(CC(=O)O)CC(=O)O)CCN(CC(=O)O)CC(=O)O`, the compound was classed as inactive.
As for `Nc1cc([N+](=O)[O-])ccc1O`, the compound was called inactive.
